This note sets out measurements from PubChem BioAssay (NCI).

SMILES strings stand for the structures. About 83,000 compounds went through this panel and 20% of them were active in at least one assay; those are over-represented in the sample as a whole.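 96-well plates, one dose, 48 hours. Percent growth reported; active if below 10.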 A number with no mark means an inactive call. Calls of active or inactive are those of the source.

Holding throughout (assay): NCI-60 one-dose screen, 48 h (100 = growth as untreated, 0 = no growth, -100 = all killed)
One experiment has as its system A549/ATCC NSCLC. Particulars: 10 µM unless noted.
The test system of another experiment is K-562 leukemia. The note with it: 10 µM unless noted.
The next experiment relates to SF-295 CNS. Particulars: 10 µM unless noted.
The test system of a further experiment is SF-539 CNS. Particulars: 10 µM unless noted.
The next experiment has as its system UACC-257 melanoma. Particulars: 10 µM unless noted.
The next experiment deals with HCT-15 colon. Particulars: 10 µM.
The subject of a further experiment is HT29 colon. The note with it: 10 µM unless noted.
A further experiment relates to SNB-75 CNS. Particulars: 10 µM unless noted.
A further experiment concerns PC-3 prostate. The note with it: 10 µM unless noted.
In the next experiment the test system is SK-MEL-5 melanoma. Particulars: 10 µM unless noted.
The test system of a further experiment is SK-MEL-2 melanoma. The note with it: 10 µM unless noted.
Another experiment relates to ACHN renal. Particulars: 10 µM unless noted.
For another experiment, the system named is A498 renal. Particulars: 10 µM unless noted.
Another experiment relates to HL-60(TB) leukemia. Particulars: 10 µM unless noted.
For another experiment, the system named is OVCAR-8 ovarian. The note with it: 10 µM unless noted.
The subject of another experiment is OVCAR-4 ovarian. Particulars: 10 µM unless noted.
Another experiment deals with IGROV1 ovarian. Particulars: 10 µM.
In a further experiment the test system is HS 578T breast. The note with it: 10 µM unless noted.
The subject of another experiment is HCC-2998 colon. Particulars: 10 µM unless noted.
The subject of another experiment is T-47D breast. The note with it: 10 µM unless noted.

Regarding `C[C@@H]1CC[C@@H]2[C@@H]1[C@H](OC(=O)/C=C/C1CCCCC1)[C@]1(C3CCCCC3)C[C@@H](OC(=O)CO)[C@@]2(C)O1`, the growth is 60.6% in the experiment with A549/ATCC NSCLC; 44.1% in the experiment with K-562 leukemia; 72.7% in the experiment with SF-295 CNS; 95.9% in the experiment on SF-539 CNS; 61.7% in the experiment with UACC-257 melanoma; 48.4% with HCT-15 colon. In addition, the growth in the experiment on HT29 colon is 31.4%; in the experiment on SNB-75 CNS it was 76.9%; in the experiment with PC-3 prostate, 31.1%; in the experiment with SK-MEL-5 melanoma, 84.8%; with SK-MEL-2 melanoma, 73.7%; with ACHN renal it was 14.9%. Moreover, the growth is -83.3% (active) with A498 renal; 8.36% (active) in the experiment on HL-60(TB) leukemia; 23% in the experiment on OVCAR-8 ovarian; 61.1% with OVCAR-4 ovarian; 75.7% with IGROV1 ovarian; -28.1% (active) in the experiment on HS 578T breast. Further, the growth with HCC-2998 colon is 49.5%.

In the case of `[Cl][Hg][n]1cnc2c(Cl)c(Cl)c(Cl)cc21`, the growth was 86.7% in the experiment on A549/ATCC NSCLC; 96.5% in the experiment on K-562 leukemia; 96.1% in the experiment on SF-295 CNS; 101% in the experiment on SF-539 CNS; 96.2% with UACC-257 melanoma; 100% with HCT-15 colon. The growth is 81.2% with HT29 colon; 104% in the experiment on SNB-75 CNS; 88.7% with PC-3 prostate; 102% in the experiment on SK-MEL-5 melanoma; 97.9% in the experiment with ACHN renal; 104% with A498 renal. Further, the growth is 99.9% with HL-60(TB) leukemia; 101% with OVCAR-8 ovarian; 109% with OVCAR-4 ovarian; 99.7% in the experiment on IGROV1 ovarian; 79.5% in the experiment on HS 578T breast; 72.2% in the experiment on T-47D breast. Moreover, the growth in the experiment on HCC-2998 colon was 107%.

Consider `COc1cc(C2(C#N)CCN(C)CC2)cc(OC)c1OC`, for which the growth in the experiment on A549/ATCC NSCLC was 88.8%; with K-562 leukemia it was 97.5%; in the experiment on SF-295 CNS it was 98.8%; in the experiment on SF-539 CNS it was 111%; in the experiment with UACC-257 melanoma, 108%; with HCT-15 colon, 97.2%. Besides, the growth in the experiment with HT29 colon was 101%; with SNB-75 CNS it was 84.9%; in the experiment with PC-3 prostate, 97.5%; in the experiment with SK-MEL-5 melanoma, 107%; in the experiment with SK-MEL-2 melanoma it was 109%; in the experiment on ACHN renal, 98.5%. For the same molecule, the growth in the experiment with A498 renal is 88.4%; with HL-60(TB) leukemia, 95%; in the experiment on OVCAR-8 ovarian it was 101%; in the experiment with OVCAR-4 ovarian, 104%; with IGROV1 ovarian, 109%; in the experiment on HS 578T breast, 100%. Also, the growth in the experiment with T-47D breast is 98.1%.

Turning to `Nc1cccc2c1Oc1ccccc1O2`, the growth in the experiment with A549/ATCC NSCLC is 97%; in the experiment with K-562 leukemia it was 96.4%; with SF-295 CNS it was 119%; with SF-539 CNS, 112%; in the experiment with UACC-257 melanoma, 102%; with HCT-15 colon, 102%. The growth with HT29 colon was 119%; with SNB-75 CNS, 133%; in the experiment with PC-3 prostate, 84.9%; in the experiment with SK-MEL-5 melanoma it was 86%; with SK-MEL-2 melanoma, 98%; in the experiment on ACHN renal it was 99.2%. Also, the growth in the experiment with A498 renal is 118%; with HL-60(TB) leukemia, 107%; with OVCAR-8 ovarian, 104%; in the experiment on OVCAR-4 ovarian it was 115%; in the experiment on IGROV1 ovarian, 2.63% (active); in the experiment with HS 578T breast it was 112%. Besides, the growth is 115% in the experiment with T-47D breast and 109% in the experiment with HCC-2998 colon.

For `CCOc1cc(/C=N\Nc2nnc(C)n2N)c(C)cc1N(CCCl)CCCl`, the growth in the experiment on A549/ATCC NSCLC was 14.5%; in the experiment with K-562 leukemia, 7.77% (active); with SF-295 CNS it was -26.6% (active); in the experiment on SF-539 CNS it was 34.5%; in the experiment on UACC-257 melanoma it was -5.96% (active); in the experiment with HCT-15 colon, 25.5%. The growth in the experiment with HT29 colon was 23.9%; in the experiment on SNB-75 CNS it was 24.1%; with PC-3 prostate, 7.23% (active); in the experiment on SK-MEL-5 melanoma, -47.3% (active); in the experiment on SK-MEL-2 melanoma, 17.2%; with ACHN renal it was 21.6%. Also, the growth in the experiment with A498 renal was -26% (active); with HL-60(TB) leukemia it was -48.9% (active); in the experiment with OVCAR-8 ovarian, 19.5%; in the experiment on OVCAR-4 ovarian, 14.6%; in the experiment with IGROV1 ovarian, 12.3%; in the experiment with HS 578T breast, 14.6%. The growth with T-47D breast was 12.6%; with HCC-2998 colon, 3.97% (active).

With `COc1cccc2c1C(=O)c1c(O)c3c(c(O)c1C2=O)CC(O)(/C(C)=N/NC(=O)CCC(=O)N/N=C(\C)C1(O)Cc2c(O)c4c(c(O)c2C(OC2CC(N)C(O)C(C)O2)C1)C(=O)c1c(OC)cccc1C4=O)CC3OC1CC(N)C(O)C(C)O1` (centres undefined), the growth with A549/ATCC NSCLC is -30% [5 µM] (active); with K-562 leukemia, -60.2% [5 µM] (active); with SF-295 CNS, -32.8% [5 µM] (active); in the experiment on SF-539 CNS, -39.2% [5 µM] (active); with UACC-257 melanoma it was -17.8% [5 µM] (active); in the experiment on HT29 colon, -79% [5 µM] (active). The growth in the experiment on SNB-75 CNS was -53.2% [5 µM] (active); with PC-3 prostate, -19.3% [5 µM] (active); with SK-MEL-5 melanoma, -100% [5 µM] (active); with SK-MEL-2 melanoma it was -54.3% [5 µM] (active); in the experiment with ACHN renal it was -34.9% [5 µM] (active); with A498 renal, -69.1% [5 µM] (active). In addition, the growth was -41.9% [5 µM] (active) in the experiment with HL-60(TB) leukemia; 13.1% [5 µM] in the experiment on OVCAR-8 ovarian; -13.5% [5 µM] (active) in the experiment with OVCAR-4 ovarian; -11.5% [5 µM] (active) with HS 578T breast; -24.2% [5 µM] (active) in the experiment with T-47D breast; -94.5% [5 µM] (active) in the experiment on HCC-2998 colon.

`O=C(C(=O)N1CCCC1)c1cn(CCCCCn2cc(C(=O)C(=O)N3CCCC3)c3ccccc32)c2ccccc12`: the growth in the experiment on A549/ATCC NSCLC was 85.2%; in the experiment with K-562 leukemia, 68.8%; with SF-295 CNS, 93.9%; in the experiment on SF-539 CNS, 94.8%; in the experiment with UACC-257 melanoma it was 102%; in the experiment on HCT-15 colon it was 97.5%. For the same molecule, the growth with SNB-75 CNS is 74.9%; with PC-3 prostate, 65.9%; with SK-MEL-5 melanoma, 75.9%; in the experiment with SK-MEL-2 melanoma, 114%; with ACHN renal, 87.8%; in the experiment on A498 renal, 94.1%. For the same molecule, the growth is 109% in the experiment with HL-60(TB) leukemia; 90.8% with OVCAR-8 ovarian; 73% with OVCAR-4 ovarian; 98.8% with IGROV1 ovarian; 94.4% in the experiment with HS 578T breast; 91.3% with T-47D breast. Besides, the growth with HCC-2998 colon is 103%.

Regarding `OC1(c2ccccc2F)c2ccccc2C2=NCCN21` (centres undefined), the growth with A549/ATCC NSCLC was 114%; in the experiment on K-562 leukemia, 88.7%; with SF-295 CNS it was 91.8%; in the experiment on SF-539 CNS it was 100%; in the experiment on UACC-257 melanoma, 111%; with HCT-15 colon, 108%. Further, the growth with HT29 colon was 105%; in the experiment on SNB-75 CNS, 104%; in the experiment with PC-3 prostate, 95.6%; with SK-MEL-5 melanoma, 94.6%; in the experiment on SK-MEL-2 melanoma, 94.6%; in the experiment with ACHN renal, 114%. Besides, the growth in the experiment with A498 renal was 105%; with HL-60(TB) leukemia, 83.8%; in the experiment with OVCAR-8 ovarian, 104%; with OVCAR-4 ovarian, 107%; in the experiment on IGROV1 ovarian it was 79.4%; in the experiment on HS 578T breast, 110%. In addition, the results for the growth with T-47D breast and with HCC-2998 colon were 104% and 100%, respectively.
